Holding throughout (assay type): functional
Experiment [1] concerns the target Solute carrier family 2, facilitated glucose transporter member 1 (Homo sapiens) (UniProt P11166). In words: ST_JUDE_LEISH: Cytotoxicity at 2uM final concentration against transgenic Leishmania Mexicana promastigotes LmGLUT1 that are glucose transport deficient and complemented with the human glucose transporter GLUT1. Activity is measured by DNA content using SYBR green in vitro.

The target of experiment [2] is Hexose transporter 1 (Plasmodium falciparum) (UniProt O97467). In words: ST_JUDE_LEISH: Cytotoxicity at 2uM final concentration against transgenic Leishmania Mexicana promastigotes LmPfHT that are glucose transport deficient and complemented with the Plasmodium falciparum hexose transporter. Activity is measured by DNA content using SYBR green in vitro.
Experiment [3] concerns the target Glucose transporter (Leishmania mexicana) (UniProt O61059). Kind of experiment: ST_JUDE_LEISH: Cytotoxicity at 2uM final concentration against transgenic Leishmania Mexicana promastigotes LmGT2 that are glucose transport deficient and complemented with the L. Mexicana glucose transporter 2. Activity is measured by DNA content using SYBR green in vitro.

Solute carrier family 2, facilitated glucose transporter member 1 (Homo sapiens), sequence (P11166 whole entry): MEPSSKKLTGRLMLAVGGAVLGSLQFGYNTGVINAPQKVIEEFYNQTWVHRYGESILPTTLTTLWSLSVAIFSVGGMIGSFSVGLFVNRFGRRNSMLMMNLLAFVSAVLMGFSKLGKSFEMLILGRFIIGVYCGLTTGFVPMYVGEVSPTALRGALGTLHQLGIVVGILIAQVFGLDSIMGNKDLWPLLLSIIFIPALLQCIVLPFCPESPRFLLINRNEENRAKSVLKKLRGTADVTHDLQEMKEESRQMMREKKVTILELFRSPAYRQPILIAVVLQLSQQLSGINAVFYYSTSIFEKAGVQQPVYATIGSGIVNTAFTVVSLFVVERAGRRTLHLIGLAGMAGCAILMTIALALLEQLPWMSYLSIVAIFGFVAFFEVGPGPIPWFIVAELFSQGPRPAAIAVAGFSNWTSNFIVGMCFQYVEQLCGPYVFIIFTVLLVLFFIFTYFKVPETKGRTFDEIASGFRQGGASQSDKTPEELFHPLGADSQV

By inhibition is commonly meant the change of the read-out against control, counted positive when it falls. Turning to `CS(=O)(=O)Nc1ccc2[nH]cc(C3CCN(CC4CCC(NC(=O)/C=C/c5ccc(Cl)c(Cl)c5)CC4)CC3)c2n1` (stereo unspecified), the results for the inhibition in experiment [1], in experiment [2] and in experiment [3] were 3.3%, 1.84% and 0.21%, respectively.

As to `O=C(Nc1ccc(CN2CCN(S(=O)(=O)c3ccc(Cl)s3)CC2)cc1)c1cccs1`, the inhibition in experiment [1] turned out to be 8.13%; in experiment [2], 7.45%; in experiment [3], 5.63%.

`COc1cc2nc(N3CCC(CNC(=O)c4ccc(-c5ccc(C(=O)N(C)C)cc5)c(OCCO)c4)CC3)nc(N)c2cc1OC`: the inhibition in experiment [1] turned out to be 2.82%; in experiment [2], 3.22%; in experiment [3], 2.26%.

`CN1CCN(CCCN(Cc2ccc(-c3cccc(CNC4CCCC4)c3)cc2)C(=O)Nc2ccccc2)CC1`: the inhibition turned out to be 9.1% in experiment [1], 3.98% in experiment [2] and 5.53% in experiment [3].

Turning to `CN(C)S(=O)(=O)c1ccc(N2C(=O)C3C(C2=O)C2(c4ccccc4)C(=O)C3(c3ccccc3)C(c3ccccc3)=C2c2ccccc2)cc1` (stereo unspecified), the figures for the inhibition in experiment [1], in experiment [2] and in experiment [3] were -0.75%, -2.18% and -2.57%, respectively.

On to `c1ccc(Oc2ccc(Nc3ccnc4cc(-c5ccc(CN6CCNCC6)o5)ccc34)cc2)nc1`, for which the inhibition in experiment [1] was determined as 11.2%; in experiment [2], 8.71%; in experiment [3] it was 5.3%.

On to `CCN(CC)CCNC(=O)c1ccc(NC(=O)c2ccc(-c3cc(NC(=O)CC4CCCC4)ccc3C)cc2)cc1`, for which the values for the inhibition in experiment [1], in experiment [2] and in experiment [3] were 2.1%, 1.64% and 2.4%, respectively.

Consider `CC(C)(C)c1ccc2[nH]c(-c3ccc(C(=O)NC4CCN(Cc5ccccc5)CC4)s3)nc2c1`, for which the inhibition in experiment [1] is 3.39%; in experiment [2] it was 2.69%; in experiment [3] it was 1.79%.

`Cc1nc(-c2nc(N3CCOCC3)ncc2-c2ccsc2)sc1C`: the results for the inhibition in experiment [1], in experiment [2] and in experiment [3] were -1.47%, -0.4% and 1.4%, respectively.

For the molecule `CC(C)CCNC(=O)C1Cc2c([nH]c3cc(Cl)ccc23)C2(CCN(CCc3ccccc3)CC2)N1` (stereo unspecified), the inhibition in experiment [1] was determined as 1.75%; in experiment [2] it was 2.24%; in experiment [3], 0.76%.

With `COc1ccc(NC(=O)NC2CCN(CCCOc3ccnc4cc(Cl)ccc34)C2)cc1OC` (stereo unspecified), the inhibition was -0.88% in experiment [1], -0.13% in experiment [2] and -0.69% in experiment [3].

Turning to `CCCCCCCN1CCC(CC(=O)Nc2ccnc3ccc(OC)cc23)C(CC)C1` (stereo unspecified), the figures for the inhibition in experiment [1], in experiment [2] and in experiment [3] were -2.12%, -1.03% and -0.31%, respectively.

`CCCCN1CCN(CC(O)CNC(=O)Nc2ccc(Cl)cc2)CC1` (stereo unspecified): the inhibition in experiment [1] came to 2.88%; in experiment [2] it was 3.59%; in experiment [3], 1.81%.

As to `COc1cc(-c2ccc3c(-c4ccc(C(=O)N5CCN(C)CC5)cc4)n[nH]c3n2)cc(OC)c1OC`, the results for the inhibition in experiment [1], in experiment [2] and in experiment [3] were 0.99%, 1.78% and 5.3%, respectively.

On to `COc1ccc(-c2nc(NC(=O)CS(=O)(=O)c3ccc(OC)cc3)sc2C)cc1`, for which the inhibition in experiment [1] stood at 2.15%; in experiment [2], 2.85%; in experiment [3], 3.47%.

Regarding `CCNC1=NC2=C(CC(C(C)(C)C)CC2)C2(CCC(C(C)(C)C)CC2)S1` (stereo unspecified), the inhibition in experiment [1] is 4.57%; in experiment [2], 4.3%; in experiment [3] it was 1.15%.

In the case of `Cc1ncsc1CCN1C(=O)CC2(C1=O)C(=O)N(Cc1ccccc1)c1ccc(Cl)cc12` (stereo unspecified), the inhibition was 1.9% in experiment [1], 2.58% in experiment [2] and -1.17% in experiment [3].

Consider `COc1ccccc1C1CCN(C2CCC(NC(=O)/C=C/c3ccc(F)c(F)c3)CC2)CC1` (stereo unspecified), for which the figures for the inhibition in experiment [1], in experiment [2] and in experiment [3] were -3.94%, -1.53% and -2.36%, respectively.

Regarding `COc1cc(Cc2cnc(N)nc2N)ccc1OCc1cccc(Oc2ccccc2)c1`, the values for the inhibition in experiment [1], in experiment [2] and in experiment [3] were 2.15%, 1.48% and 0.19%, respectively.

Consider `O=C(Nc1cccc(-c2cccc(-c3nc4cc(C(F)(F)F)ccc4[nH]3)c2)c1)c1cccnc1Cl`, for which the values for the inhibition in experiment [1], in experiment [2] and in experiment [3] were 0.15%, 0.52% and -2.92%, respectively.

For the molecule `Cc1cccc2nc(-c3ccc(-c4cccc(CN5CCCC5CN)c4)s3)[nH]c12` (stereo unspecified), the inhibition was 2.06% in experiment [1], -0.2% in experiment [2] and -0.03% in experiment [3].

On to `CCN1CCN(c2ccc(Nc3ccnc4ccc(Br)cc34)cc2)CC1`, for which the inhibition was 1.43% in experiment [1], 0.09% in experiment [2] and -0.25% in experiment [3].

`CCOC(=O)/C(=N\OC(C(=O)OC(C)(C)C)c1ccccc1)c1csc(NC(c2ccccc2)(c2ccccc2)c2ccccc2)n1` (stereo unspecified): the inhibition in experiment [1] stood at 0.73%; in experiment [2] it was 1.43%; in experiment [3], 0.99%.

For the molecule `COc1cccc(Nc2nnc(SCC(=O)NNC(=O)c3ccccn3)s2)c1`, the inhibition is 0.56% in experiment [1], 2.27% in experiment [2] and -1.42% in experiment [3].

`CC(C(=O)N1CCCC1)N1CCN(S(=O)(=O)c2ccc(C(C)(C)C)cc2)CC1` (stereo unspecified): the inhibition in experiment [1] is -0.57%; in experiment [2], 0.46%; in experiment [3], 4.07%.

With `Cc1nc2ccc3ccc(CNc4ccc5c(c4)CN([C@H](CCC(=O)O)C(=O)O)C5=O)cc3c2c(=O)[nH]1`, the inhibition in experiment [1] was 3.36%; in experiment [2], 2.42%; in experiment [3] it was 10%.

Turning to `Cc1cc(N(C)C2CCN(C)C2)nc(Nc2ccccc2Cl)n1` (stereo unspecified), the inhibition came out at 1.12% in experiment [1], 2.69% in experiment [2] and 2.94% in experiment [3].

Turning to `COc1cc(NC(=O)Nc2ccnc3ccccc23)cc(OC)c1`, the values for the inhibition in experiment [1], in experiment [2] and in experiment [3] were 0.62%, -0.6% and 1.16%, respectively.

With `CC(C)CNC(=O)c1ccc(-c2cccc(CN3CCC(N4CCCC4)CC3)c2)nc1`, the inhibition came out at 2.51% in experiment [1], 2.17% in experiment [2] and 1.53% in experiment [3].

With `CCOc1ccc(C(=O)Nc2cc(Cl)ccc2O)cc1Cl`, the inhibition in experiment [1] was -1.03%; in experiment [2] it was 0.11%; in experiment [3] it was -1.5%.

With `O=C(Nc1cccc(-c2ccc(-c3nc4cc(F)ccc4[nH]3)cc2)c1)Nc1ccc(F)c(F)c1F`, the figures for the inhibition in experiment [1], in experiment [2] and in experiment [3] were 2.86%, 4.09% and -1.44%, respectively.

`O=C(Nc1ccc(-n2ccc(C(F)(F)F)n2)cc1)c1cccs1`: the inhibition in experiment [1] was found to be 0.18%; in experiment [2], 0.85%; in experiment [3], 0.42%.

Values taken from ChEMBL document CHEMBL3433997, “St. Jude Leishmania screening dataset” (2016).
